High-throughput results as filed in PubChem.
In the library only some 14% were active in any assay of this set; here they are far more common.
Pf growth 96h – P. falciparum growth inhibition at 96 hour, primary screen for plastid delayed-death inhibitors; P. falciparum luciferase reporter growth, 96 h; Potency, µM (top dose mostly 28.7 µM), inactives show at the top dose activity change, negative = inhibition, hits mostly inhibitors; actives 6.9% (n = 320,000); AID 504834; further: potency means the concentration at half of the fitted maximal effect
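96 h incubation, 37 C, 5% CO2, of luciferase-reporter P. falciparum-infected RBCs (2% hematocrit, 0.05% parasitemia final) with test compounds; endpoint luminescence.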
HCV inh – inhibitors of hepatitis C virus infection | Huh7.5.1 HCVcc-Cre infection, luciferase reporter, 44 h | Potency, µM (top dose mostly 41.8 µM), without a hit: at the highest dose activity change, negative = inhibition, usual class: inhibitors | actives 3.4% (n = 340,000); further: potency means the concentration at half of the fitted maximal effect
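1,000 cells/well; 4 h culture; + compound; + HCVcc-Cre (~0.5 moi); 44 h; luciferase substrate, RT 15 min; read 15 sec.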
MARV entry inh – blocks Marburg virus binding to or entry into cells; actives 1.8% (n = 300,000); Potency, µM (top dose mostly 37.8 µM), inactives show at the highest dose activity change, negative = inhibition, usual class: inhibitors; Marburg virus pseudotyped entry inhibition, cell reporter; calls by dose curve; tested in HEK293 cells; further: potency means the concentration at half of the fitted maximal effect
LASV entry inh – inhibitors of Lassa virus binding or cell entry; Lassa virus pseudotype entry inhibition, cell reporter; Potency, µM (top dose mostly 37.9 µM), without a hit: at the top dose activity change, negative = inhibition, most hits filed as inhibitors; actives 1.2% (n = 300,000); AID 540256; calls by dose curve; tested in HEK293 cells; further: potency means the concentration at half of the fitted maximal effect; nearly all actives have a fitted effect of over 50% in size
Pf growth 48h – inhibits P. falciparum growth in the first generation, 48 h; P. falciparum luciferase growth in erythrocytes, 48 h; Potency, µM (highest dose often 28.7 µM), for the others: at the top dose activity change, negative = inhibition, actives largely listed as inhibitors; actives 5.9% (n = 310,000); further: potency means the concentration at half of the fitted maximal effect
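Read-out is firefly luciferase luminescence from an integrated reporter in P. falciparum, so falling signal marks reduced parasite growth. Infected erythrocytes were at 2% hematocrit and 0.1% parasitemia (final) in Albumax-supplemented RPMI 1640.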
HCMV inh – inhibitors of human cytomegalovirus. HFF cells, HCMV-luciferase reporter, 72 h; active compounds read low. activity change, negative = inhibition, % at 57.5 µM. actives 4.5% (n = 410,000); in the data active means activity change below about -60%; inconclusive means no clear call, values can overlap the other calls; inactive means above about -39%
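Screen run at 2 compound doses on HFFs infected with reporter HCMV, MOI 1 PFU/cell. Luciferase activity from cell lysates at 72 h post infection gave inhibition relative to buffer-only and Salinomycin wells.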
Numbers without * were called inactive; ? = inconclusive; nt = no result shown; [ ] = remark or other dose. Unless noted, the call rests on the fitted dose curve; in most records, active means well fitted inhibition curve with a large enough effect; inconclusive means small, poorly fitted or top-dose-only effect, or another doubt; inactive means no such curve, though single readings can be large or run the other way. On the % scale 0 is the no-effect control and ±100 the full control effect.

SMILES	Pf growth 96h	HCV inh	MARV entry inh	LASV entry inh	Pf growth 48h	HCMV inh
O=C(c1cc(-c2ccncc2)nc2ccccc12)N1CCN(S(=O)(=O)/C=C/c2ccccc2)CC1	?	-25%	?	?	1.9µM*	16
COCOc1ccc(-c2ncc(OC)nc2NC(=O)c2ccsc2)cc1	nt	nt	nt	nt	nt	19
COc1cc(C2C(C#N)=C(N)Oc3cc(O)ccc32)cc(OC)c1OC (stereo unspecified)	?	-10%	1.8µM*	?	?	-89*
CCCCCc1c(CC)ncn1CCc1ccccc1OC	nt	nt	nt	nt	nt	-110*
Cc1ccc(NC(=O)C2CCCN(S(=O)(=O)c3ccc(C)cc3)C2)cc1 (stereo unspecified)	nt	nt	6%[46.1 µM]	-3%[46.1 µM]	nt	?
C[n+]1ccccc1/C=C/c1cc(Br)ccc1O	?	?	nt	nt	0.74µM*	-23
CCc1sc(C(=O)Nc2ccccc2N2CCOCC2)cc1C	4%	?	-26%[46.1 µM]	-14%[46.1 µM]	-17%	-75*
CCCC(=O)Nc1nn(CCC)c2nc3ccccc3cc12	?	?	7%	23%	nt	19
Cc1cc(C(=O)OCC(=O)N2CC(C)OC(C)C2)ccc1[N+](=O)[O-] (stereo unspecified)	-19%	14%	nt	nt	29%	-19
Cc1ccc(S(=O)(=O)N2CCCC2C(=O)Nc2cc(C)on2)cc1 (stereo unspecified)	26%	5%	6%	12%	4.7µM*	21
C[C@@]1(c2ccco2)NC(=O)NC1=O	nt	nt	10%	nt	nt	nt
CN(C)CCn1c2c(c(SCC(=O)Nc3ccc4c(c3)OCCO4)nc1=O)CCC2	6%	11%	10%	15%	-8%	13
O=C(NCC(=O)N(Cc1ccc(F)cc1)C(C(=O)NC1CCCC1)c1ccco1)c1ccco1 (stereo unspecified)	nt	?	-2%	-27%	-22%	?
CCN(CC)CCOC(=O)c1ccc(NC(=O)Cn2ncc3c([nH]c4ccc(C)cc43)c2=O)cc1	nt	nt	nt	?	nt	-6
S=C(NCCc1ccccc1)Nc1cnc2ccccc2c1	26%	6%	nt	nt	0%	-63*
Cc1nnc(SCC(=O)NCc2ccc3c(c2)OCO3)[nH]c1=O	0.26µM*	-23%	5%	14%	37%	97
Cc1nnc(SCC(=O)N2CCC(c3noc4ccc(F)cc34)CC2)s1	-5%	4%	5%	0%	?	-70*
O=C(Nc1cccc(Cl)c1)c1ccccc1	85%	7%	nt	nt	24%	81
Cc1cccn2cc(-c3ccc(NC(=O)Cc4ccccc4)cc3)nc12	148%	0%	nt	nt	15%	-8
CCOC(=O)N1CCC(n2c(SCC(=O)Nc3nccs3)nc3ccsc3c2=O)CC1	22%	-20%	?	?	?	-90*
CCC(=O)NC(c1ccc(OC)cc1)c1cc(Cl)c2cccnc2c1O (stereo unspecified)	288%	2.5µM*	2.2µM*	2.8µM*	4%	34
Cc1ccc2oc(=O)c3cc(C(=O)N4CCN(c5ccccc5)CC4)sc3c2c1	nt	nt	11%[46.1 µM]	-16%[46.1 µM]	nt	0
Cc1cc2oc(C(=O)Nc3c(C)n(C)n(-c4ccccc4)c3=O)cc(=O)c2cc1C	nt	nt	-16%[46.1 µM]	-8%[46.1 µM]	nt	13
Cc1ncc(CN2CCC(CO)(CCc3ccccc3)CC2)s1	?	-9%	nt	nt	?	1
Cc1ccc(NC(=O)Cn2c(=O)n(Cc3nc(C)no3)c(=O)c3cc4c(cc32)OCO4)c(Cl)c1	nt	nt	nt	7%[46.1 µM]	nt	3
O=C1C(Nc2ccccc2)=C(NS(=O)(=O)c2ccccc2)C(=O)c2ccccc21	4.1µM*	19%	16%	-3%	10µM*	?
O=C(Nc1nc2c(Cl)cccc2s1)c1ccc(S(=O)(=O)N2CCc3ccccc32)cc1	nt	nt	nt	?	nt	-29
C/C(=N/NC(=O)CNC(=O)c1ccc2c(c1)OCO2)c1ccc2c(c1)CCCC2	3.3µM*	?	?	3%	1%	-37
COc1cccc(CN(C)CC(=O)Nc2cccc(S(N)(=O)=O)c2)c1OC	-16%	-6%	-1%	-5%	5%	?
